Most compounds without a hit are left out; they make up all but 7.6% or so of the library.
KCNH2 3.1 block: blocks the human KCNH2 3.1 channel isoform. U2OS KCNH2 3.1, thallium flux FluxOr; hits give low values. activity change, % (tested at about 1.8 µM). 340,000 compounds, 0.95% hits. AID 720553;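 active = maximum activity change below -70%; inconclusive = maximum activity change from -70% to -50%; inactive = maximum activity change above -50%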;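 note: thallium influx rate constant from kinetic fluorescence after stimulation buffer; % is set by controls: 0 for no effect and ±100 for the full control effect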
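Virally transduced U2OS (3.1 isoform, 4 h infection in dark at RT) → overnight 37 C → FluxOr + Red40 in HBSS/HEPES, 45 min → stimulation buffer, 2 min kinetic read → rate constant vs DMSO controls.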
KB-3-1 cytotox: KB-3-1 parental cell cytotoxicity. 400,000 compounds, 1.4% hits. Potency, µM (titrated, usually from 46.1 µM), actives largely listed as cytotoxic. AID 1347075. KB-3-1 viability, CellTiter-Glo ATP luminescence, 72 h; note: potency is the fitted concentration of half-maximal effect; % is set by controls: 0 for no effect and ±100 for the full control effect; nearly all actives have a fitted effect of over 60% in size
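Screening of KB-3-1 cells (DMEM, 10% FBS, phenol-red free) ran from lowest to highest compound concentration; after 72 h at 37 °C viability was read luminescently and curves fitted.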
KB-V1 cytotox: kills drug-selected multidrug resistant KB-V1 cells | KB-V1 MDR cells viability, CellTiter-Glo, 72 h | Potency, µM (top dose mostly 46.1 µM), most hits filed as cytotoxic | 400,000 compounds, 3.4% hits | AID 1347076; note: potency is the fitted concentration of half-maximal effect; % is set by controls: 0 for no effect and ±100 for the full control effect; nearly all actives have a fitted effect of over 60% in size
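Readout: CellTiter-Glo luminescence, 10 min after addition. Cells: KB-V1 MDR subline, 72 h at 37 degrees C with compound. Analysis: corrected, normalized data fitted to concentration-effect curves.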
KCNH2 WT inh: KCNH2 (human, wildtype) channel inhibition. 340,000 compounds, 0.37% hits. U2OS, BacMam KCNH2, thallium flux FluxOr; hits give low values. activity change, % at 1.84 µM;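 active = maximum activity change below -70%; inconclusive = maximum activity change between -70% and -50%; inactive = maximum activity change above -50%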; note: % is set by controls: 0 for no effect and ±100 for the full control effect
Target sequence (Q12809 whole entry, looked up): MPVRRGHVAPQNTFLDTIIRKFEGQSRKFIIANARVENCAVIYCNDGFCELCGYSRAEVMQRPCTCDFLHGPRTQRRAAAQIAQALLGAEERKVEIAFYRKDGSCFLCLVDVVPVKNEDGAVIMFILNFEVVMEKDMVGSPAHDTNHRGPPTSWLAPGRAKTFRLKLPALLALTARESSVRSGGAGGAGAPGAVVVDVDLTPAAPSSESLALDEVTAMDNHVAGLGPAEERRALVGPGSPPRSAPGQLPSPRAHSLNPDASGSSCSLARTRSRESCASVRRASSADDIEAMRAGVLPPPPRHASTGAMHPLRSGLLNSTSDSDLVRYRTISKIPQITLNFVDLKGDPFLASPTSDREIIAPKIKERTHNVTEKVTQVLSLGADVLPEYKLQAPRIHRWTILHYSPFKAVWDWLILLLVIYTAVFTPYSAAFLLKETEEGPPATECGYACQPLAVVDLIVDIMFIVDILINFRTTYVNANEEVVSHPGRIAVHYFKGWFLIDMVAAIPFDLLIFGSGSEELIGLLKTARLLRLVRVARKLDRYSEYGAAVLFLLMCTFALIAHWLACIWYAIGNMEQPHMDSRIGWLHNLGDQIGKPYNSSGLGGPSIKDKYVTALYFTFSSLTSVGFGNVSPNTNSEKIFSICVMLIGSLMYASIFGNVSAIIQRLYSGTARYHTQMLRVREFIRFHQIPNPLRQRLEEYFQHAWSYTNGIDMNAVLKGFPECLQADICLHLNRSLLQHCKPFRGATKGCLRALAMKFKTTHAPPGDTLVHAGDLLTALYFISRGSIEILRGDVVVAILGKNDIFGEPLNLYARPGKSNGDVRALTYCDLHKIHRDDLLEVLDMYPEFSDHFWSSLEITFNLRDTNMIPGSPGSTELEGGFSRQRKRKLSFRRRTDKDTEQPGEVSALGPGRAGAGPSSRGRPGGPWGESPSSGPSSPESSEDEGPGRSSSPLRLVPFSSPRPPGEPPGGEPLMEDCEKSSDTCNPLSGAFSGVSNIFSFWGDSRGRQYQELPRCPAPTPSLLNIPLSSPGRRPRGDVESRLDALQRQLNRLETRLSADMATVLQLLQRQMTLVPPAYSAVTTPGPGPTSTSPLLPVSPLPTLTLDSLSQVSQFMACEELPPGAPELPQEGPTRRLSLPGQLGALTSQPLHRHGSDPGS
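U2OS cells transduced with wild-type KCNH2 virus are loaded with FluxOr dye for 45 min, and thallium flux is measured in kinetic reads before and after stimulation buffer. Rate constants are normalized to DMSO controls.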
MCF10A rerep: inducers of DNA re-replication in MCF 10A breast cells; 350,000 compounds, 2.9% hits; Potency, µM (titrated, usually from 46.1 µM), inactives show at the highest dose activity, positive = re-replication, hits mostly activators; MCF 10A DNA re-replication, Hoechst nuclear intensity, 48 h; note: potency is the fitted concentration of half-maximal effect; % of control where 0% means no effect; nearly all actives have a fitted effect of over 50% in size
SW480 rereplic: DNA re-replication induction in SW480 cells. SW480 DNA re-replication, Hoechst DNA content imaging, 48 h. Potency, µM (doses to about 46.1 µM), without a hit: top-dose re-replication activation, most hits filed as activators. 340,000 compounds, 1.8% hits. AID 624297; note: potency is the fitted concentration of half-maximal effect; % of control where 0% means no effect; nearly all actives have a fitted effect of over 55% in size
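Quantitative HTS format with DMSO vehicle controls; 48 hr drug incubation at 37 C, then 40 min Hoechst staining and scanning imager measurement at 405 nm excitation.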
The depositor's hits bear a star; i = inactive; ? = inconclusive; . = no result shown; ! = a repeat was not active; [ ] = another dose, or the depositor's remark. Unless noted, calls come from the whole dose curve; as a rule, active = well fitted curve in the direction sought with a large enough effect; inconclusive = small, poorly fitted or top-dose-only effect, or another doubt; inactive = no such curve, though single readings can be large; an effect the other way counts as inactive or inconclusive.

SMILES	KCNH2 3.1 block	KB-3-1 cytotox	KB-V1 cytotox	KCNH2 WT inh	MCF10A rerep	SW480 rereplic
CCCNS(=O)(=O)c1ccc(OCC(=O)N2CCN(Cc3ccccc3)CC2)cc1	-17	?	8.2µM*	-5	3%	2%
COc1cc2c(c(OC)c1OC)-c1ccc(O)c(=O)cc1[C@@H](NC(C)=O)CC2	14	?	?	-3	16µM*	18µM*
CCSC1=NN1c1cc(C)nc(N)n1	-95*	i	i	0	-5%	4%
Cc1c(N=Cc2c(O)n(Cc3ccccc3)c(=O)[nH]c2=O)c(=O)n(-c2ccccc2)n1C	-5	i	i	-3	-8%	29µM*
C=CCn1c(O)c(C(C)=NCc2cc(OC)cc(OC)c2)c(=O)[nH]c1=O	8	5.2µM*	3.3µM*	-7	?	5%
CCOC(=O)C1CCN(Cc2ccc(Cl)nc2)CC1	-3	i	i	-74*	8%	-6%
CCC(=O)O[C@@](Cc1ccccc1)(c1ccccc1)[C@@H](C)CN(C)C	.	.	.	.	-3%[20.6 µM]	1%[20.6 µM]
CCOC(=O)[C@]12Cc3c(cc(OC)c(OC)c3OC)[C@H]1N(C(C)C)C(=O)c1cc(OC)ccc12	.	4.1µM*	2.6µM*	.	.	.
Cc1ccc(OCC(=O)N2CCCC(N3CCN(c4ccc(F)cc4)CC3)C2)cc1 (stereo not given)	-86*	i	i	-43	8%	-14%
CCC(CC)N1CCN(Cc2nc3ccccc3c(=O)n2-c2ccc(F)cc2)CC1	-5	i	?	55	0.58µM*	-23%
Cc1cccc(C)c1-n1nnnc1C(c1ccccc1OC(F)(F)F)N1CCC(n2c(=O)[nH]c3ccccc32)CC1 (stereo not given)	.	23µM*	i	.	.	.
Cn1nc(-c2ccc(OCC(=O)N3CCN(Cc4ccccc4)CC3)cc2)c2ccccc2c1=O	14	5.8µM*!	0.65µM*!	0	16%	9%
O=c1[nH]c(=O)n(Cc2ccccc2)c(O)c1C=NCCN1CCNCC1	-6	i	i	9	2.9µM*	6.5µM*
Cc1cc(C(=O)OCC(=O)Nc2ccccc2F)c(C)n1C1CC1	5	i	i	-17	9%	1%
Cc1ccc(C(O)(c2ccc(C)c(C)c2)C2CN3CCC2CC3)cc1C (stereo not given)	?	?	i	4	?	2%
Oc1ccc2c3c1OC1c4[nH]c5ccccc5c4C[C@@]4(O)C(C2)N(CC2CC2)CC[C@]314 (stereo not given in full)	-33	i	i	-2	?	-17%
O=C(Cc1ccc(S(=O)(=O)N2CCCC2)s1)N1CCN(c2ccc(F)cc2)CC1	-7	i	?	10	13%	?
Cc1nc2ccccc2c(=O)n1-c1ccc(Br)cn1	2	i	i	4	2%	2%
C=CCNC(=S)N1Cc2ccccc2-n2nncc2C1	17	i	?	-120*	.	.
Cc1ccc(C(C)C)c(OCCn2c(=O)oc3ccccc32)c1	-19	i	?	4	?	?
S=c1[nH]nc(C2CC2)n1Cc1ccccc1	-3	i	i	11	-22%	-2%
CCC12CN3CC(CC)(CN(C1)C3c1c(C)[nH]c(=O)[nH]c1=O)C2=O (stereo not given)	.	i	?	.	.	.
Nc1c(C(=O)NCCN2CCOCC2)c2nc3ccccc3nc2n1Cc1ccco1	-14	i	i	-8	6.5µM*	8.2µM*
CC(C)Sc1nnc([C@@H](N)Cc2c[nH]c3ccccc23)o1	11	i	18µM*	7	14%	-4%
COC(=O)C1=C(c2ccc(F)cc2F)C[C@@H]2CC[C@H]1N2C(=O)N1CCC(O)(c2ccc(Cl)cc2)CC1	-13	?	i	5	7.3µM*	-1%
SMILES	KCNH2 3.1 block	KB-3-1 cytotox	KB-V1 cytotox	KCNH2 WT inh	MCF10A rerep	SW480 rereplic
Cc1nc2ccccc2c(=O)n1/N=C/c1cc(Br)cc(Br)c1O	-3	i	i	-11	27%	7.3µM*
CCOC(=O)c1c(N)n(CCN2CCCCC2)c2nc3ccccc3nc12	-3	i	i	-9	?	19%
CCCCn1c(O)c(C(C)=NCc2ccc(F)cc2)c(=O)[nH]c1=O	-19	i	i	7	0%	-2%
COc1cc(C2c3cc4c(cc3CC3COC(=O)C32)OCO4)cc(OC)c1O (stereo not given)	10	i	?	0	?	0.16µM*
N#Cc1cc(F)c(N2CCNCC2)cc1Cl	-9	i	i	-1	2%	-7%
O=C(Cc1c[nH]c2ccccc12)NNCc1ccc(N(CCCl)CCCl)cc1	11	?	i	2	25%	16µM*
CC1=Nc2ccccc2/C1=C/c1c(O)n(C)c(=O)[nH]c1=O	5	i	i	5	2%	-2%
O=C(Nc1cccc(C(F)(F)F)c1)c1cccn(Cc2ccc3c(c2)OC(F)(F)O3)c1=O	-4	i	i	0	?	-2%
Cc1ccc(-c2nc3c(=O)n(C)c(=O)nc-3n(C)n2)cc1	.	2.6µM*	7.3µM*	.	.	.
CCCCn1c(=O)c(C(=O)NCc2ccc(Cl)cc2)c(O)c2ccccc21	2	i	i	15	?	?
c1ccc(-c2cc(-c3ccccc3)[n+](-c3ccccc3)c(-c3ccccc3)c2)cc1	-22	4.6µM*	i	-6	21%	-4%
CCCCCn1c(=O)c(C(=O)NCc2ccncc2)c(O)c2ccccc21	-13	5.8µM*	2.6µM*	-75*	?	?
CC12CCC(=O)C=C1CCC1C2C(O)CC2(C)C(O)CCC12 (stereo not given)	2	?	?	-1	-6%	-11%
Cc1ccc(-c2nc(CN3C(=O)CN=C(c4ccccc4)c4ccccc43)c(C)o2)cc1	.	i	i	.	.	.
C[C@@H](N)[C@@H](O)c1ccc(O)c(O)c1	.	.	.	.	-1%	10%
CCC(C)NC(=O)c1c(N)n(Cc2ccc3c(c2)OCO3)c2nc3ccccc3nc12 (stereo not given)	16	?	?	2	?	?
CC(=O)O[C@@H]1/C=C/[C@](C)(O)C[C@@H](C)C/C=C/[C@H]2[C@H](O)[C@@](C)(O)[C@@H](C)[C@H]3[C@H](Cc4ccccc4)NC(=O)[C@@]312	6	i	i	1	-2%	-18%
[O]=[Cd]	.	.	.	.	-1%	-8%
NCCc1ccc(OCc2ccccc2)c(OCc2ccccc2)c1	5	?	23µM*	1	?	?

Screens from PubChem.
